Bioassay records: PubChem, University of Kansas High Throughput Screening Laboratory
Pf apPOL inh = Pf-apPOL DNA polymerase inhibition | Recombinant Pf-apPOL, molecular beacon fluorescence, 1.5 h | inhibition, % at 10 µM | hit rate 0.25% among 210,000 | AID 1794808
mHTT CaM bind = mHTT-calmodulin interaction abrogation; P42858; AlphaScreen His-mHTT/GST-CaM binding, luminescence; inhibition, % at 15 µM; hit rate 3.6% among 190,000; AID 1671202
Large screens that a line does not name were inactive; ! = a repeat was not active. In the library only some 3.6% were active in any assay of this set; here they are far more common. Cut-off read from the data, not from the text of the source: active = inhibition above about 50%; inactive = the rest.

O=C(Nc1ccc(N2CCCN(Cc3ccoc3)CC2)nc1)C1CCCC1	none
O=C(CSC1CCCC1)NCCn1nc(-c2ccco2)ccc1=O	none
COc1ccc(NS(=O)(=O)c2ccc(NS(=O)(=O)c3ccc(OC)cc3)cc2)cc1	none
CC1CCN(Cc2nc(C(=O)NC3CCCCC3)co2)CC1	none
COc1ccc2nc(SCCN3CCCCC3)[nH]c2c1	none
COc1ccc(-c2ccc(CN3C(CC(C)C)C(=O)N(Cc4cn(CCC5OCCO5)nn4)CCS3(=O)=O)cc2)cc1OC (stereo not drawn)	none
Cc1cc(C)cc(OCCNC(=O)COc2ccc3c(c2)OCO3)c1	none
COc1cccc(CN2CCc3nc(Nc4cc(OC)ccc4OC)ncc3C2)c1	none
COc1cc(/C=C2/SC(=Nc3ccc(O)cc3)NC2=O)ccc1O	none
Cc1nc2c(C(=O)NCc3ccccn3)cnn2c(C)c1Cc1cccc(Cl)c1	mHTT CaM bind 72
O=C(CCCc1ccccc1)N1CCCn2nc(-c3ccc(Cl)cc3)cc2C1	mHTT CaM bind 88
Cc1c(NC(=O)NCC(F)(F)F)c(=O)n(-c2ccccc2)n1C	none
O=c1oc2cc([N+](=O)[O-])ccc2nc1C=C(O)c1cccc(Br)c1	none
O=C1c2[nH]nc(-c3ccccc3)c2C(c2ccccc2)N1c1ccccc1 (stereo not drawn)	none
CCOc1ccc(C(=O)N2CCN(c3ccc([N+](=O)[O-])cc3)CC2)cc1	none
O=C(NC1CCCCC1)C1c2ccccc2C(=O)N1C1CCCCC1 (stereo not drawn)	none
COc1ccc(OC)c(CCNC(=O)CCC(=O)N2CC3CCCN3c3ccccc32)c1 (stereo not drawn)	mHTT CaM bind 53
COc1ccc(C2=NN3C(C2)c2ccccc2OC32CCCCC2)cc1 (stereo not drawn)	none
COc1ccc(C2C=C(c3ccc(Br)cc3)Nc3nnnn32)cc1OC (stereo not drawn)	none
O=[N+]([O-])c1ccc(N2CCCC2)cc1Sc1cccc2cccnc12	mHTT CaM bind 101
COc1ccc(OC)c(NC(=O)N2CCCC2c2ccccc2C)c1 (stereo not drawn)	none
COc1ccc(Cl)cc1NC(=O)CSc1nc(=O)n(CCCO)c2c1CCCC2	mHTT CaM bind 57
Cc1ccc(S(=O)(=O)N=C2NC(=O)/C(=C/c3ccccn3)S2)cc1	none
CC(C)N1Cc2cc(C(=O)NC3CCCc4ccccc43)sc2C1 (stereo not drawn)	none
c1ccc2c(C3Nc4cccc5cccc(c45)N3)cccc2c1	mHTT CaM bind 77.1 (no result: Pf apPOL inh)
CC1=NN(c2ccc(F)cc2)C(=O)/C1=C/c1ccc(N(C)C)cc1	none
CON=C1CC(C)(C)Cc2c(-c3ccn(C(C)=O)n3)sc(SC)c21	none (no result: mHTT CaM bind)
Cc1cccc(-c2nccc(C3CCCN(C(=O)Cc4cccc(F)c4)C3)n2)c1 (stereo not drawn)	none
C[C@@]12CCC=C[C@H]1[C@H](c1ccc(/C=C/c3ccccc3)cc1F)N(Cc1ccccc1)C2=O	none
COc1ccc(OCC(=O)N2CCC(n3nc(-c4ccsc4)ccc3=O)CC2)cc1	mHTT CaM bind 88
O=C(COc1ccc(F)cc1)N1CCCC(c2ccnc(-c3ccccc3)n2)C1 (stereo not drawn)	mHTT CaM bind 73
COc1ccccc1CN1CCc2nc(Nc3ccccc3OC)ncc2C1	none
COc1nn(C)cc1C(=O)N1CCC(c2nnc(-c3ccco3)o2)CC1	none
CSc1ccccc1C(=O)N1CCC(n2cnc3cc(C(F)(F)F)ccc32)CC1	mHTT CaM bind 82
CC(C)C1C(=O)N(Cc2cn(CC3CCCCC3)nn2)CCS(=O)(=O)N1Cc1ccc(-c2ccncc2)cc1 (stereo not drawn)	mHTT CaM bind 54
COc1cc(OC)cc(C2=N/C(=C\C(Cl)=C\c3ccccc3)C(=O)O2)c1	none
O=C1OC(c2ccccc2F)=N/C1=C/c1ccc(Cl)cc1Cl	none
Cc1cc(C)n(-c2nc(N3CCOCC3)nc(C)c2[N+](=O)[O-])n1	Pf apPOL inh 68.9!
COC(=O)[C@H](CC(C)C)N(CCc1cn(Cc2ccc(C)cc2)nn1)S(=O)(=O)c1ccc(F)cc1Br	mHTT CaM bind 71.8
O=C(CN1CCC2(CC1)N=C(c1cccc(Cl)c1)C(=O)N2)Nc1ccc(Cl)cc1	mHTT CaM bind 88.3
COc1cc(C(Nc2ccccn2)c2ccc3cccnc3c2O)cc(Br)c1OC (stereo not drawn)	mHTT CaM bind 98
Cc1cc(COC(=O)C2N3C(=O)[C@@H](NC(=O)COc4ccccc4)[C@H]3SC2(C)C)on1 (stereo partly drawn)	none
COc1cc(C(c2c(C)[nH][nH]c2=O)c2c(C)[nH][nH]c2=O)ccc1O	none
COc1cc(N=Cc2ccc3c(c2)OCO3)c(OC)cc1Cl	none (no result: mHTT CaM bind)
C=C1CCN([C@@H](CC(C)C)C(=O)N2CCOCC2)S(=O)(=O)c2ccccc21	none
Cc1cc(C)c(O)c(N=Cc2cc3c(cc2[N+](=O)[O-])OCO3)c1	mHTT CaM bind 52.0
O=C(Nc1ccc(S(=O)(=O)N2CCCC2)cc1)c1cccc([N+](=O)[O-])c1	none
O=C(CN1CCC(c2nc(-c3cccs3)no2)CC1)Nc1ccccc1Br	none
CCOc1ccc(C(=O)Nc2ccc(OC)cc2OC)cc1Br	none
C=CCNC(=O)c1cc(=O)[nH]c2ccc(F)cc12	none
CC(=O)NC1=NN(C(C)=O)C(c2ccc(OCc3ccccc3)cc2)S1 (stereo not drawn)	mHTT CaM bind 68
O=C1CCC(OCc2ccccc2)CCN1CC[C@@H](Sc1ccccc1)c1ccccc1 (stereo partly drawn)	mHTT CaM bind 80
Cc1ccc(NC2=CC(=NS(=O)(=O)c3cccs3)c3ccccc3C2=O)c(C)c1	mHTT CaM bind 90
O=C1C(=CC=Cc2ccccc2)Oc2c1ccc(O)c2CN1CCOCC1	mHTT CaM bind 62
COc1ccc(C2CC(=O)C3=C(C2)Nc2ccccc2NC3c2ccccc2[N+](=O)[O-])cc1 (stereo not drawn)	none
COC(=O)C1C2CC3CC(C2)C(OS(=O)(=O)c2ccc([N+](=O)[O-])cc2)C1C3 (stereo not drawn)	none (no result: mHTT CaM bind)
O=C(c1cccc(F)c1)N1CCCC1c1cccc(F)c1 (stereo not drawn)	none
COc1cccc(C(C)NC(=O)C2CCN(Cc3cn(C)c4ccccc34)CC2)c1 (stereo not drawn)	none
Cc1cc2cc(CNC(=O)c3c(F)cccc3Cl)ccc2n1C	none
CC(C)c1ccc(S(=O)(=O)N=C2C=C(Br)C(=O)c3ccccc32)cc1	none
CCc1ccc(C2C(C#N)=C(SCC(=O)c3cccc([N+](=O)[O-])c3)NC(C)=C2C(C)=O)cc1 (stereo not drawn)	none
O=C(CN1CCC2(CC1)N=C(c1cccc(F)c1)C(=O)N2)Nc1ccc(Cl)cc1	none
CCOc1ccc(N=C2NC(=O)/C(=C\c3ccc(OC)c(OC)c3)S2)cc1	none
O=C1CCCC(=O)N1c1ccc(N2CCC(O)(c3cccc(C(F)(F)F)c3)CC2)c([N+](=O)[O-])c1	mHTT CaM bind 93
COCCNC(=O)C1CCN(Cc2cc(OC)c(OC)c(OC)c2)CC1	none
COc1ccc(Cl)cc1S(=O)(=O)N1CCCC(C)(C(=O)NCc2ccccc2)C1 (stereo not drawn)	mHTT CaM bind 95.2
Clc1ccc(Cc2nc(-c3cccc(-c4ccn[nH]4)c3)no2)cc1	mHTT CaM bind 91
CC(C)CC(=O)N1CCCC(c2ccnc(Nc3ccccc3)n2)C1 (stereo not drawn)	mHTT CaM bind 70.8
Cc1ccc2oc(=O)c(C=C(O)c3ccccc3)nc2c1	none
CCOC1=NN(c2ccc([N+](=O)[O-])cc2)C(=O)/C1=C/c1cccc(Cl)c1Cl	mHTT CaM bind 65
c1ccc(-c2ccc(-c3ccccn3)nn2)nc1	mHTT CaM bind 100 (no result: Pf apPOL inh)
Cc1ccc2nc(-c3ccc(C)o3)c(NC(=O)C3CCCCC3)n2c1	mHTT CaM bind 56
O=C1C2=C(Nc3ccccc3SC2c2ccc([N+](=O)[O-])cc2)c2ccccc21 (stereo not drawn)	mHTT CaM bind 66
O=C1C(=Cc2ccccc2)Oc2c1ccc1c2CN(Cc2cccnc2)CO1	none
Cc1ccc(CN2CCC3(CC2)N=C(c2ccccc2)C(=O)N3)cc1	mHTT CaM bind 53.5
O=C1NC(=O)C(=Cc2ccc(OS(=O)(=O)c3cc(Cl)cc(Cl)c3)cc2)N1	none (no result: mHTT CaM bind)
O=C(NCCCN1CCCC1)C1CCCN(c2ncc(-c3ccccc3)cn2)C1 (stereo not drawn)	none
